Results filed as inconclusive are left out. Entries that show only a call come without a potency. Unmarked numbers belong to inactive results. Activity calls are given as the source filed them. The call rests on the fitted dose curve.

Chain of Beta-2 adrenergic receptor (Homo sapiens) (P07550 whole entry, looked up): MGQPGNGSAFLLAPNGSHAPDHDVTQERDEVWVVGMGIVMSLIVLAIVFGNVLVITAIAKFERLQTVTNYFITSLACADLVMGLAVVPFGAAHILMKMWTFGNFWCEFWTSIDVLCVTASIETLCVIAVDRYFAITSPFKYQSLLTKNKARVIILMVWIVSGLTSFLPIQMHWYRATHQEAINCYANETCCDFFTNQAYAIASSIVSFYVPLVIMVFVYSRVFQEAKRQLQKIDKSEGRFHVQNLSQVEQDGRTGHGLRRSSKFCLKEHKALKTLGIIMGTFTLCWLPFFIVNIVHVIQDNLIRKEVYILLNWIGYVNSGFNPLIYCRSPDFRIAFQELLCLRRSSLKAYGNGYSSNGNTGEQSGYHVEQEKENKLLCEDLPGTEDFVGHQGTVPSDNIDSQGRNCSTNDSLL

This test concerns the target Beta-2 adrenergic receptor (Homo sapiens) (UniProt P07550). Description: Adrenergic beta2 receptor (ADRB2) small molecule agonists, cell-based qHTS assay (AID 1963593). As to conditions: CHO-ADRB2 cells, cAMP HTRF, 30 min; series mostly up to 92.4 µM. The source says: National Center for Advancing Translational Sciences [NCATS]
Division of Preclinical Innovation [DPI]
U.S. Environmental Protection Agency [EPA]
National Institutes of Environmental Health Sciences [NIEHS]
National Toxicology Program [NTP]
U.S. Food and Drug Administration [FDA]
Beta adrenergic receptors (Beta-ARs) belong to the G-protein coupled receptor (GPCR) superfamily, includes three subtypes - beta1, beta2, and beta3. Beta1-AR is the predominant receptor subtype expressed in the heart, and beta2-AR is expressed in the kidney, lung, blood vessel and in the heart, and beta3 is found in the adipocytes. Beta1 and 2 ARs couple to Gs protein and elevate cyclic adenosine mono phosphate (cAMP), which activates protein kinase A and leads to the downstream signaling responsible for the physiological actions. Beta-AR agonists or antagonists are the most prescribed therapeutic agents for heart failure and asthma, and these were one of the first target receptors for the rational drug design. Tox21 10K compound library was screened using the cAMP-Gs dynamic assay (Cisbio Bioassays, Shelton, CT) to identify agonists/antagonists of the Gs-coupled human adrenergic, beta2 receptor (ADRB2) in the CHO-ADRB2 cell line (Codex BioSolutions, Inc. Gaithersburg, MD), which stably over-expresses ADRB2. The principle of cAMP-Gs dynamic assay is based on HTRF technology, which facilitates the fluorescence resonance energy transfer (FRET) between donor Europium cryptate and acceptor d2-labeled cAMP. The cAMP generated within cells competes with the red acceptor, d2-labled cAMP, for binding to the monoclonal anti-cAMP-cryptate (Europium donor). An increase in intracellular cAMP leads to the disruption of FRET signal, and the signal is inversely proportional to the cAMP concentration. Isoproterenol HCl (Sigma-Aldrich, St. Louis, MO) was used as a positive control in the screening.
Tox21 Assay Protocol Summary:
CHO-ADRB2 cells were dispensed at 1,000/well in 4uL assay medium into white/solid 1536-well plates (Greiner Bio-One North America Inc., Monroe, NC) using a Multidrop Combi dispenser (ThermoFisher Scientific, Waltham, MA). The assay plates were incubated at 37C and 5% CO2 for an overnight (18-20hr). Then positive control and test compounds dissolved in DMSO were transferred to the assay plates at 23nL using a Pintool station (Wako, San Diego, CA). Following the compound and positive control transfer, 1uL stimulation mix containing 100uM IBMX and 25uM Ro-20-1724 was added to each well of the assay plates using BioRAPTR Flying Reagent Dispenser (FRD, Beckman Coulter, Brea, CA). The assay plates were incubated at room temperature for 0.5hr. Then 2.5ul each d2-labled cAMP and anti-cAMP-cryptate solutions were added separately to each well of the assay plates using an FRD and the assay plates were incubated at room temperature for 1hr.
On the technique in general: qHTS replaces the single test concentration by a dilution series.
Turning to `N#CCCN(CCO)CCO`, the Potency entry is “inactive”.

On to `Cn1c(NCCN(CCO)CCCc2ccc([N+](=O)[O-])cc2)cc(=O)n(C)c1=O`, for which the Potency entry was “inactive”.

On to `C=CC[N+]1([C@H]2C[C@H]3[C@@H]4CC[C@H]5C[C@H](OC(C)=O)[C@@H](N6CCCCC6)C[C@]5(C)[C@H]4CC[C@]3(C)[C@H]2OC(=O)CC)CCCCC1`, for which the Potency entry was “inactive”.

Take `CCCCCCCCCO`: the Potency result is “inactive”.

As for `COc1cc(Nc2c(C#N)cnc3cc(OCCCN4CCN(C)CC4)c(OC)cc23)c(Cl)cc1Cl`, the Potency result was “inactive”.

For the compound `Cc1ccccc1OCC(=O)O`, the Potency entry was “inactive”.

For `O=C(Cl)c1c(Cl)cccc1Cl`, the Potency entry is “inactive”.

Regarding `C[C@@H]1C[C@H]2[C@@H]3C[C@H](F)C4=CC(=O)C=C[C@]4(C)[C@@]3(F)[C@@H](O)C[C@]2(C)[C@@]1(O)C(=O)CO`, the Potency entry is “inactive”.

On to `O=c1[nH][nH]c2ccccc12`, for which the Potency entry is “inactive”.

As for `CC(C)C(C)C`, the Potency result was “inactive”.

As for `CC1=CC(C)C(C=O)C(C)C1` (stereo not given), the Potency entry is “inactive”.

Turning to `Cc1ccc(N=Nc2c(O)c(C(=O)O)cc3ccccc23)c(S(=O)(=O)O)c1`, the Potency entry is “inactive”.

Turning to `CCCCCCCOC(=O)c1ccc(O)cc1`, the Potency entry was “inactive”.

With `O=C1OC(=O)c2cc(-c3ccc4c(c3)C(=O)OC4=O)ccc21`, the Potency result was “inactive”.

As for `C=C1CC[C@H](O)CC1=C/C=C1\CCC[C@]2(C)[C@@H]([C@H](C)/C=C/[C@H](C)C(C)C)CC[C@@H]12`, the Potency entry was “inactive”.

For `O=C(O)CNC(=O)c1ccccc1`, the Potency entry was “inactive”.

On to `C[C@H]1O[C@@H](O[C@H]2CC[C@@]3(C)[C@H](CC[C@@H]4[C@@H]3C[C@@H](O)[C@]3(C)[C@@H](C5=CC(=O)OC5)CC[C@]43O)C2)C[C@H](O)[C@@H]1O[C@H]1C[C@H](O)[C@H](O[C@H]2C[C@H](O)[C@H](O[C@@H]3O[C@H](CO)[C@@H](O)[C@H](O)[C@H]3O)[C@@H](C)O2)[C@@H](C)O1`, for which the Potency result is “inactive”.

Turning to `Nc1ccc2c(c1)CN1C(=O)c3ccccc3C1=N2`, the activation is 25.8% [at 19 µM].

As to `CCOC(=O)C1=C[C@]2(CC)CCCN3CCc4c(n1c1ccccc41)[C@@H]32`, the Potency entry is “inactive”.

As for `O=C1c2ccccc2C(=O)c2c(O)c(O)cc(O)c21`, the Potency result was “inactive”.

For `Cc1ccc(N/N=c2\c(=O)cc/c(=N\Nc3ccc(S(=O)(=O)O)cc3)c2=O)c(C)c1`, the Potency result is “inactive”.

With `CCCCCCCOC(=O)CCC`, the Potency result is “inactive”.

In the case of `CCOCN(C(=O)CS(=O)(=O)O)c1c(C)cccc1CC`, the Potency entry is “inactive”.

For `CCCCOCC(C)OCC(C)O` (stereo not given), the Potency entry was “inactive”.

Consider `CN(Cc1ccc(C(C)(C)C)cc1)Cc1cccc2ccccc12`, for which the Potency result was “inactive”.

In the case of `CN(C)C(=O)NC1(c2ccccc2)CCN(CC[C@@]2(c3ccc(F)c(F)c3)CN(C(=O)c3ccccc3)CCO2)CC1`, the Potency result was “inactive”.

Take `CS(=O)(=O)Nc1ccc([N+](=O)[O-])cc1Oc1ccccc1`: the Potency result is “inactive”.

Turning to `CCC(Cl)C(Cl)C(Cl)CC(Cl)C(Cl)C(C)Cl` (stereo not given), the Potency result was “inactive”.

Turning to `O=C1[C@@H]2[C@H]3CC[C@H](C3)[C@@H]2C(=O)N1CCCCN1CCN(c2ncccn2)CC1`, the Potency result was “inactive”.

Regarding `C=CC(=C)CCC=C(C)C`, the Potency result was “inactive”.

Turning to `Nc1nc(F)nc2c1ncn2[C@@H]1O[C@H](CO)[C@@H](O)[C@@H]1O`, the Potency result was “inactive”.

Take `CC(=O)Nc1ccc(S(=O)(=O)Nc2ccc([N+](=O)[O-])cc2)cc1`: the Potency result is “inactive”.

For `CCCCNC(=S)NCCCC`, the Potency result was “inactive”.

For the compound `C=CC(=O)OCCC#N`, the Potency entry was “inactive”.

As to `O=C(CS)OCCOC(=O)CS`, the Potency result is “inactive”.

For the compound `CC(=O)OCCC(C)CC(C)(C)C` (stereo not given), the Potency result is “inactive”.

Turning to `COc1cc(Cc2cnc(N)nc2N)cc(OC)c1OC`, the Potency entry was “inactive”.

As for `CC/C(=C(\c1ccc(O)cc1)c1ccc(OCCN(C)C)cc1)c1ccccc1`, the Potency entry was “inactive”.

Consider `CC(CN=Cc1ccccc1O)N=Cc1ccccc1O` (stereo not given), for which the Potency entry was “inactive”.

Regarding `c1ccc2sc(SN(C3CCCCC3)C3CCCCC3)nc2c1`, the Potency result is “inactive”.

For the origin of these results see PubChem BioAssay (Tox21).
